Most compounds without a hit are left out; they make up all but 4% or so of the library.
NALP3 yeast inh: blocks the NALP3 inflammasome reconstituted in yeast; hit rate 0.39% among 330,000; inhibition, % at 10 µM; Yeast reconstituted NLRP3/ASC/caspase-1, beta-gal luminescence, 24 h;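 active means inhibition of 50% or more; inactive means inhibition below 50%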;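 further: plate controls were induced DMSO wells for no effect and uninduced yeast grown without galactose for full effect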
TIM10 inh: growth inhibitors of TIM10 yeast strain; S. cerevisiae TIM10 strain growth, BacTiter-Glo luminescence, 24 h; inhibition, % at 10 µM; hit rate 1.4% among 330,000;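 active means inhibition of 40% or more at the single tested concentration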;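 further: wild-type TIM10 isogenic control strain grown at permissive 25 °C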
NALP1 yeast inh: inhibitors of NALP1 inflammasome in yeast; hit rate 0.61% among 280,000; AID 2071; inhibition, % at 10 µM; S. cerevisiae NALP1/ASC/caspase-1 growth, X-gal OD620, 72 h; in the data active means inhibition mostly above about 24%, no sharp cut-off; inactive means mostly below about 32%
tim10-1 inh: inhibits growth of tim10-1 mutant yeast; S. cerevisiae tim10-1 ts strain growth, BacTiter-Glo, 24 h; hit rate 2.2% among 330,000; inhibition, % at 20 µM; AID 463190;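 active means inhibition of at least 40%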;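 further: mutant grown at 25 °C; 0% = DMSO wells with yeast and 100% = wells holding no yeast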
tim23-1 inh: inhibits growth of tim23-1 mutant yeast. S. cerevisiae tim23-1 growth, BacTiter-Glo luminescence, 24 h. inhibition, % at 20 µM. hit rate 1.3% among 330,000. AID 463212;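 active means growth inhibition of the mutant yeast at or above 50%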;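 further: temperature-sensitive mutant grown at 25 °C; plate controls were DMSO-treated mutant yeast for no effect and medium wells lacking yeast for full effect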
tim10-1 confirm: tim10-1 yeast growth inhibition, confirmed | AID 463213 | S. cerevisiae tim10-1 ts strain growth, BacTiter-Glo, 24 h | hit rate 56% among 7,400 | shares compounds with tim10-1 inh | inhibition, % at 20 µM;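 active means inhibition of yeast growth at or above a set limit in either of two repeat tests at 20 µM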;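 further: tim10-1 mutant grown at permissive 25 °C to find synthetic lethal compounds; 0% = DMSO yeast wells and 100% = medium wells without yeast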
tim10 confirm: confirmation of TIM10 yeast growth inhibitors; S. cerevisiae tim10 strain growth, BacTiter-Glo luminescence, 24 h; AID 463215; hit rate 63% among 4,600; shares compounds with TIM10 inh; inhibition, % at 10 µM;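 active means inhibition of yeast growth at or above a set limit in either of two replicates at 10 µM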;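 further: this counterscreen used the strain with wild-type TIM10; 0% = yeast with DMSO and 100% = medium wells lacking yeast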
tim23-1 conf: confirmation of tim23-1 mutant yeast growth inhibitors | S. cerevisiae tim23-1 growth, BacTiter-Glo luminescence, 24 h | AID 463218 | shares compounds with tim23-1 inh | hit rate 83% among 4,400 | inhibition, % at 20 µM;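 active means inhibition above about 39% in either of two replicate wells at 20 µM, limit read from the data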;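 further: temperature-sensitive tim23-1 mutant grown at 25 °C; 0% = DMSO wells with yeast and 100% = medium wells without yeast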
Starred values were filed as active, the others as inactive; . = not tested or not shown.

SMILES	NALP3 yeast inh	TIM10 inh	NALP1 yeast inh	tim10-1 inh	tim23-1 inh	tim10-1 confirm	tim10 confirm	tim23-1 conf
Cn1ncc2c(O/N=C(\N)c3ccc(C(F)(F)F)cc3)ncnc21	15	74*	.	52*	79*	25	85*	52*
COCCN(C(=O)c1cc(OC)c(OC)c(OC)c1)c1c(N)n(Cc2ccccc2)c(=O)[nH]c1=O	1	-11	-10	0	9	.	.	.
O=C1Nc2ccccc2/C1=C/c1ccc([N+](=O)[O-])cc1	45	81*	5	56*	74*	62*	81*	59*
COC1Cc2ccccc2N(C(N)=O)c2ccccc21 (centres undefined)	-10	0	.	-13	-5	.	.	.
C/C(=N\Nc1nc2c(s1)CCCC2)c1ccc(Cl)cc1	14	50*	5	61*	58*	47*	24	63*
O=C1c2ccccc2-c2n[nH]c3cccc1c23	46	33	.	59*	67*	25	.	67*
CC(C)(C)c1cc(S(=O)(=O)CCc2ccccn2)cc(C(C)(C)C)c1F	1	53*	-6	48*	60*	45*	52*	58*
COc1ccc(-c2c3c(cc4ncn(Cc5ccccc5)c24)COC3=O)cc1	3	15	.	10	23	.	.	.
O=C(Nc1nc2c(F)c(F)c(F)cc2s1)c1ccco1	18	22	8	10	16	.	.	.
COc1ccc([C@H]2CC(=O)C=C(c3ccc4[nH]ccc4c3)C2)cc1OC	12	20	.	20	34	.	.	.
COc1cc(NC(=O)c2ccc([N+](=O)[O-])o2)ccc1NC(=O)c1cccs1	25	32	12	46*	59*	39*	.	-14
N#CCC(=O)Nc1ccc(C(=O)NNC(=O)CCN2CCN(c3ccccc3)CC2)cc1	20	6	.	-13	-11	.	.	.
COc1cc(C(=O)ON=C2C=C(C)C(=O)C(C)=C2)cc(OC)c1OC	3	26	33	29	29	.	.	.
CCOC(=O)c1cc(-c2ccccc2)sc1NC(=O)C(C)OC(=O)c1cccnc1OCC (centres undefined)	3	11	2	11	9	.	.	.
Cc1ccc(C(=O)O/N=C(\N)Cc2cccs2)c(Cl)c1	25	85*	15	69*	91*	63*	86*	87*
N/C(=N\OC(=O)CCC1CCCC1)c1ccc(Br)cc1	-11	83*	7	68*	66*	50*	72*	61*
CC(=O)Oc1cccc(/C=C2\Sc3ccccc3C2=O)c1	20	33	17	44*	86*	48*	.	85*
COC(=O)c1ccccc1NC(=S)NC(=O)c1ccccc1C	5	70*	18	71*	59*	65*	69*	-24
O=C(NCc1ccncc1)C(=O)N/N=C/c1ccccn1	16	16	4	7	-4	.	.	.
CCOc1cccc(NCc2cc3c(C(C)(C)C)nn(-c4ccccc4)c3[nH]c2=O)c1	24	42*	9	50*	68*	42*	25	65*
O=C(OCC(=O)C12CC3CC(CC(C3)C1)C2)c1ccc(O)cc1O	13	27	.	53*	76*	15	.	62*
CCOc1ccc(Nc2cc(C)c3ccccc3n2)cc1	27	9	34	27	20	.	.	.
CN=c1scc(-c2cccs2)n1/N=C/c1ccc(O)c(O)c1O	19	32	-2	42*	71*	19	.	84*
Cc1ccc(S(=O)(=O)N2CCN(CC(O)COc3ccccc3)CC2)cc1 (centres undefined)	22	6	11	10	22	.	.	.
O=C(Cc1ccc(Br)cc1)Nc1ccc(Cl)cc1	28	-13	-2	-4	7	.	.	.
SMILES	NALP3 yeast inh	TIM10 inh	NALP1 yeast inh	tim10-1 inh	tim23-1 inh	tim10-1 confirm	tim10 confirm	tim23-1 conf
CCN(CC)CCN(C(=O)c1ccc(Br)s1)c1nc2cc3c(cc2s1)OCCO3	17	16	-15	15	22	.	.	.
Cc1cc(C)n(-c2cc(C(C)(C)C)nc3c(-c4ccccc4)cnn23)n1	9	27	-5	47*	51*	41*	.	48*
COc1ccc2c(c1OC)C(=O)N1C2SC[C@H]1C(=O)NC1CCCC1 (some centres undefined)	7	9	9	16	11	.	.	.
CN(Cc1cn(Cc2ccccc2)nc1-c1ccc2c(c1)OCO2)Cc1nccn1C	10	1	-22	-1	-8	.	.	.
Brc1ccc2c(c1)OCCOCCOc1cc(Br)ccc1OCCOCCOCCO2	36	35	50	57*	62*	62*	.	72*
Oc1ccc2ccccc2c1N=Nc1ccccn1	44	25	18	52*	52*	46*	.	59*
CSc1nc2ccc(NS(=O)(=O)c3c(Cl)cccc3Cl)cc2s1	24	35	9	43*	52*	30*	.	57*
Cc1cccc(C(=O)NNC(=S)NC(=O)c2ccccc2)c1	39	0	.	17	8	.	.	.
CCN(CC)C(=S)SSC(=S)N(CC)CC	31	50*	102*	88*	64*	99*	100*	99*
O=C1CCc2cc(S(=O)(=O)Nc3ccccc3)ccc2N1	11	1	.	-3	-9	.	.	.
Cc1ccc(N=Cc2c(O)n(C)c(=O)n(C)c2=O)nc1	8	43*	15	40*	25	17	33*	.
Cc1ccc(S(=O)(=O)CC(=O)Nc2nc(-c3ccccc3)cs2)cc1	26	29	28	44*	52*	45*	.	47*
Cn1c(SCC(=O)NC2CC2)nnc1-c1ccccc1	22	6	5	-10	-10	.	.	.
Cc1ccc(C(=O)NCC2(c3ccccc3)CCCC2)cc1	29	16	-5	14	18	.	.	.
Cc1cccc(C)c1NC(=O)CNC(=O)c1ccc(N2CCCC2=O)cc1	16	8	.	5	10	.	.	.
COc1ccc(Nc2nc(N)nc(CSC(=S)N3CCCCC3)n2)cc1	-5	35	-3	37	25	.	.	.
Cc1cc(C)cc(NC(=O)c2cc(C)n(Cc3cccs3)c2C)c1	-16	17	8	29	17	.	.	.
CNC(=O)CSc1nnc(-c2ccccn2)n1Cc1ccco1	-7	-1	6	21	5	.	.	.
O=C(NC1=NCCS1)c1cc(-c2ccc(F)cc2)nc2ccccc12	20	51*	16	50*	59*	51*	-8	60*

Source: PubChem BioAssay
